Among the test systems are HCT-15 colon; HT29 colon; SNB-75 CNS; SNB-19 CNS; U251 CNS; PC-3 prostate; SK-MEL-5 melanoma; UACC-62 melanoma; LOX IMVI melanoma; SK-MEL-28 melanoma; SK-MEL-2 melanoma; EKVX NSCLC; SN12C renal; UO-31 renal; TK-10 renal; ACHN renal; CAKI-1 renal; A498 renal; CCRF-CEM leukemia; MOLT-4 leukemia.
Assay in all cases: NCI-60 one-dose screen, 48 h (100 = growth as untreated, 0 = no growth, -100 = all killed)
Common to all, as to settings: 10 µM unless noted

The structures appear in SMILES notation. This is part of a sample that, as a whole, favours compounds with a hit. Of some 83,000 tested, about 20% had one in any assay.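 Values shown are percent growth following 48 h exposure of cells in 96-well plates to a single concentration of compound; below 10 was considered active.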 Values without a mark were called inactive. Activity calls are given as the source filed them.

These results are taken from PubChem BioAssay (NCI).

In the case of `C1=CN2CC(c3ccccc3)=NNC2c2ccccc21` (stereo not given), the growth in the experiment with HCT-15 colon is 96.6%; in the experiment with HT29 colon, 99.4%; in the experiment on SNB-75 CNS, 37.5%; in the experiment with SNB-19 CNS, 105%; in the experiment with U251 CNS, 103%; with PC-3 prostate, 81.9%. In addition, the growth was 92.8% in the experiment with SK-MEL-5 melanoma; 75.5% in the experiment on UACC-62 melanoma; 92.8% in the experiment with LOX IMVI melanoma; 126% in the experiment with SK-MEL-28 melanoma; 89.7% in the experiment on SK-MEL-2 melanoma; 73.4% in the experiment with EKVX NSCLC. Besides, the growth with SN12C renal is 88.8%; in the experiment with UO-31 renal, 53.8%; in the experiment with TK-10 renal, 120%; with ACHN renal, 85.7%; in the experiment on CAKI-1 renal, 65.2%; in the experiment with A498 renal, 104%. Besides, the growth was 88.3% in the experiment with CCRF-CEM leukemia and 40.2% in the experiment with MOLT-4 leukemia.

On to `CCc1n(Cc2ccc3ccccc3c2)cc[n+]1Cc1ccc2ccccc2c1`, for which the growth with HCT-15 colon was 70.1%; in the experiment with HT29 colon, -32.2% (active); in the experiment with SNB-75 CNS it was -5.96% (active); in the experiment with SNB-19 CNS, 5.41% (active); in the experiment with U251 CNS, 4.23% (active); in the experiment with PC-3 prostate, 2.65% (active). The growth with SK-MEL-5 melanoma is -93.3% (active); with UACC-62 melanoma it was -43.1% (active); with LOX IMVI melanoma, 1.9% (active); in the experiment with SK-MEL-28 melanoma, 2.03% (active); in the experiment with SK-MEL-2 melanoma it was -55.2% (active); in the experiment on EKVX NSCLC, 11.9%. For the same molecule, the growth with SN12C renal was 6.37% (active); in the experiment with UO-31 renal, 80.6%; in the experiment with TK-10 renal it was -10.3% (active); in the experiment with ACHN renal it was 72.3%; with CAKI-1 renal, 84.5%; with A498 renal, 21.8%. The figures for the growth in the experiment on CCRF-CEM leukemia and in the experiment on MOLT-4 leukemia were 11.4% and 10.6%, respectively.

Take `COc1cc(CNC(=O)/C=C/C=C/c2ccc3c(c2)OCO3)ccc1OCc1cn(-c2ccc(C)c(C)c2)nn1`: the growth in the experiment with HCT-15 colon is 81.3%; in the experiment with HT29 colon, 91.6%; in the experiment on SNB-75 CNS, 88.4%; in the experiment with SNB-19 CNS, 79.5%; in the experiment on U251 CNS, 86.3%; in the experiment on PC-3 prostate it was 75.1%. Also, the growth in the experiment on SK-MEL-5 melanoma was 81.7%; in the experiment with UACC-62 melanoma, 56.9%; with LOX IMVI melanoma it was 88.1%; with SK-MEL-28 melanoma, 54.1%; with SK-MEL-2 melanoma, 93.5%; in the experiment with EKVX NSCLC it was 94.1%. For the same molecule, the growth in the experiment on SN12C renal is 84.9%; in the experiment on UO-31 renal, 99.8%; with TK-10 renal, 120%; in the experiment with ACHN renal, 81.3%; in the experiment on CAKI-1 renal, 54.4%; in the experiment with A498 renal, 80.3%. The results for the growth with CCRF-CEM leukemia and with MOLT-4 leukemia were 95.7% and 96.2%, respectively.

For `Cn1ccnc1C(=O)C(=O)Nc1ccc(CC(=O)Nc2ccccc2)cc1`, the growth in the experiment on HCT-15 colon is 96.9%; with HT29 colon, 107%; in the experiment with SNB-75 CNS it was 92.2%; in the experiment with SNB-19 CNS, 96.5%; in the experiment with U251 CNS it was 108%; in the experiment on PC-3 prostate, 107%. In addition, the growth with SK-MEL-5 melanoma is 101%; with UACC-62 melanoma, 95.5%; in the experiment on LOX IMVI melanoma, 100%; in the experiment on SK-MEL-28 melanoma, 107%; with SK-MEL-2 melanoma, 123%; in the experiment on EKVX NSCLC it was 102%. The growth in the experiment with SN12C renal is 103%; in the experiment on UO-31 renal, 85.7%; in the experiment with TK-10 renal, 116%; with ACHN renal, 107%; in the experiment with CAKI-1 renal it was 93.3%; with A498 renal it was 103%. For the same molecule, the growth in the experiment with CCRF-CEM leukemia is 105%; with MOLT-4 leukemia, 107%.

In the case of `Cc1nc2ncnc(Cl)c2[nH]1`, the growth in the experiment with HCT-15 colon was 100%; with HT29 colon, 80.9%; in the experiment on SNB-75 CNS it was 89.1%; with SNB-19 CNS, 99.7%; in the experiment with U251 CNS, 91.3%; in the experiment with PC-3 prostate, 90.5%. The growth with SK-MEL-5 melanoma was 104%; with UACC-62 melanoma it was 100%; with LOX IMVI melanoma it was 97.5%; in the experiment with SK-MEL-28 melanoma, 115%; in the experiment with SK-MEL-2 melanoma, 104%; in the experiment with EKVX NSCLC it was 103%. For the same molecule, the growth with SN12C renal was 99.7%; in the experiment on UO-31 renal, 88.3%; in the experiment with TK-10 renal, 94.4%; in the experiment on ACHN renal, 109%; in the experiment with CAKI-1 renal it was 94.7%; in the experiment on A498 renal, 97.3%. The growth with CCRF-CEM leukemia is 87.7%; with MOLT-4 leukemia it was 94.7%.

With `Cc1ccc(C2=Nc3c(N)ncnc3NC(c3ccc4c(c3)OCO4)C2)cc1` (stereo not given), the growth was 34.6% in the experiment with HCT-15 colon; 14.1% with HT29 colon; 53.5% in the experiment with SNB-75 CNS; 73.2% with SNB-19 CNS; 46.9% with U251 CNS; 62.5% in the experiment with PC-3 prostate. The growth in the experiment with SK-MEL-5 melanoma is 33.3%; in the experiment with UACC-62 melanoma, 48.5%; in the experiment with LOX IMVI melanoma, 59.3%; with SK-MEL-28 melanoma it was 58%; in the experiment on SK-MEL-2 melanoma, 61.8%; in the experiment on EKVX NSCLC, 83.2%. Besides, the growth in the experiment with SN12C renal is 96.8%; in the experiment with UO-31 renal, 60.9%; in the experiment on TK-10 renal, 84.5%; in the experiment with ACHN renal, 74.3%; in the experiment with CAKI-1 renal, 56.6%; with A498 renal it was 55.4%. The results for the growth in the experiment on CCRF-CEM leukemia and in the experiment on MOLT-4 leukemia were -39.4% (active) and 49.3%, respectively.

In the case of `CC(C)c1ccc(NC(=O)Nc2ccc(NC(=O)CCCC(=O)NOCc3ccccc3)cc2)cc1`, the growth was 99.8% in the experiment with HCT-15 colon; 79.4% with HT29 colon; 80.2% in the experiment on SNB-75 CNS; 91.3% in the experiment with SNB-19 CNS; 85.6% in the experiment with U251 CNS; 93.3% in the experiment on PC-3 prostate. Also, the growth in the experiment with SK-MEL-5 melanoma is 83.8%; with UACC-62 melanoma, 89.2%; in the experiment on LOX IMVI melanoma it was 82.2%; with SK-MEL-28 melanoma, 94.4%; with SK-MEL-2 melanoma, 87.7%; in the experiment on EKVX NSCLC it was 105%. For the same molecule, the growth is 92.8% in the experiment with SN12C renal; 85% in the experiment with UO-31 renal; 103% with TK-10 renal; 87.4% in the experiment on ACHN renal; 87.9% in the experiment with CAKI-1 renal; 96.4% in the experiment with A498 renal. The growth with CCRF-CEM leukemia was 75.1%; with MOLT-4 leukemia, 71.1%.

`O=S(=O)(NCCNc1nccc(-c2c(-c3cccc(F)c3)nc3occn23)n1)c1ccc(Br)cc1`: the growth in the experiment with HCT-15 colon is 77.9%; in the experiment with HT29 colon it was 52.3%; in the experiment on SNB-75 CNS, 78.4%; with SNB-19 CNS, 93.3%; with U251 CNS it was 85.5%; in the experiment on PC-3 prostate, 73.8%. Besides, the growth was 76.3% in the experiment with SK-MEL-5 melanoma; 77.5% with UACC-62 melanoma; 75.9% with LOX IMVI melanoma; 91.9% in the experiment with SK-MEL-28 melanoma; 103% in the experiment on SK-MEL-2 melanoma; 89.5% in the experiment with EKVX NSCLC. Also, the growth is 78.7% with SN12C renal; 64% in the experiment with UO-31 renal; 103% in the experiment with TK-10 renal; 62% with ACHN renal; 70.5% in the experiment on CAKI-1 renal; 81.3% in the experiment with A498 renal. Further, the growth in the experiment with CCRF-CEM leukemia was 60.3%; with MOLT-4 leukemia, 82.5%.
